# Where “and” joins values, the source holds several entries; their conditions need not be identical. Identical values can stand only once. Results filed as inconclusive are left out. Where a call stands in place of a potency, no number is given. Calls of active or inactive are those of the source. Unless noted, calls come from the whole dose curve; as a rule, active = well fitted curve in the direction sought with a large enough effect; inconclusive = small, poorly fitted or top-dose-only effect, or another doubt; inactive = no such curve, though single readings can be large; an effect the other way counts as inactive or inconclusive.
# Tests used:
# [1] = qHTS Assay for Lipid Storage Modulators (AID 1519; calls by dose curve); details: Drosophila S3 cells, BODIPY lipid droplet/cell ratio, laser cytometry, cells loaded with oleic acid
# Summary of the method: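 Cells seeded at 5,000 per well were treated with compounds over a concentration series and loaded with oleic acid (400 uM, as added). Lipid droplet fluorescence (488 nm excitation, 500-530 nm channel) was read by laser-scanning cytometry and normalized to 20 uM Triacsin C.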
# [2] = target: alpha-glucosidase (Oryza sativa, rice) (UniProt Q653V4); assay: Counterscreen for Glucocerebrosidase Inhibitors: qHTS Assay for Rice alpha-Glucosidase at pH 5.0 (AID 997); details: rice alpha-glucosidase enzyme activity; series mostly up to 76.9 µM
# Summary of the method: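 Rice alpha-glucosidase (4 nM final) with 400 uM 4-methylumbelliferyl-alpha-D-glucopyranoside in citrate buffer pH 5.0, 20 min at room temperature, stopped at pH 10; fluorescence 365/440 nm, compounds 0.7 nM–77 uM, AC50 from Hill fits.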
# [3] = Validation of Assay for Modulators of Lamin A Splicing (AID 1459; active = well fitted curve in the direction sought with a large enough effect in the signal ratio; the % refers to the signal ratio;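 note: cells exposed to compound for two days before reading; ratio rise marks activators and ratio drop marks inhibitors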); details: Lamin A splicing dual RFP/GFP fluorescence reporter; series mostly up to 9.22 µM
# Summary of the method: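 S3 HeLa stably expressing lamin A-EGFP splicing minigene and DsRed2, 600 cells/well in Opti-MEM with 2% FBS, treated 48 h at 37C; laser-scanning cytometry gives GFP/RFP total intensity ratio; ancitabine positive control, 0.5% DMSO vehicle.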
# [4] = target: DNA repair nuclease/redox regulator APEX1 (Homo sapiens) (UniProt P27695); assay: qHTS Validation Assay for Inhibitors of the Human Apurinic/apyrimidinic Endonuclease 1 (APE1) (AID 1705;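 note: TAMRA fluorescence gain over two minutes as APE1 cuts a quenched THF abasic duplex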); details: purified APE1 endonuclease activity, fluorescence, titration; series mostly up to 57.1 µM
# Summary of the method: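 Fluorogenic double-stranded THF abasic-site substrate (5'-TAMRA/3'-BHQ-2), 50 nM final. Enzyme preincubated with compound 15 min at room temperature, then substrate added. Kinetic fluorescence (ex 525/em 598 nm) read three times at 60 s intervals; activity taken as third-minus-first read difference.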
# [5] = Counterscreen for APE1 Inhibitors: Fluorescent Dye Displacement Validation Assay (AID 1707); details: fluorescent dye displacement from DNA; series mostly up to 57.1 µM
# Summary of the method: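 Thiazole Orange (250 nM) bound to 50 nM TAMRA-labelled dsDNA with tetrahydrofuran abasic site; displacement by DNA-binding compounds lowers fluorescence. Buffer 50 mM Tris-HCl pH 7.5, 50 mM NaCl, 2 mM MgCl2, 0.01% Tween-20; endpoint read at 480/540 nm.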
# [6] = target: Endonuclease 4 (Escherichia coli (strain K12)) (UniProt P0A6C1); assay: Counterscreen for APE1 Inhibitors: qHTS Validation Assay for Inhibitors of Endonuclease IV (AID 1708); details: E. coli endonuclease IV, DNA cleavage fluorescence; series mostly up to 57.1 µM
# Summary of the method: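 qHTS concentration-response format; LOPAC1280 tested under APE1-screen conditions. 2 nM enzyme, 15 min compound preincubation at RT, then 50 nM TAMRA/BHQ-2 abasic substrate; kinetic fluorescence read, three reads at 60 s intervals.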
# [7] = qHTS for differential inhibitors of proliferation of Plasmodium falciparum line 7G8 (AID 1815); details: Plasmodium falciparum 7G8 proliferation inhibition; series mostly up to 28.7 µM;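 note: parasite growth measured after three days of incubation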; note: potency is the fitted concentration of half-maximal effect
# [8] = qHTS for differential inhibitors of proliferation of Plasmodium falciparum line GB4 (AID 1816); details: Potency: Plasmodium falciparum GB4 proliferation inhibition; series mostly up to 28.7 µM;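 note: parasite growth measured after 72 h incubation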; note: potency is the fitted concentration of half-maximal effect
# [9] = qHTS for differential inhibitors of proliferation of Plasmodium falciparum line 3D7 (AID 1876); note: potency is the fitted concentration of half-maximal effect; details: P. falciparum 3D7 proliferation inhibition; series mostly up to 28.7 µM
# [10] = qHTS for differential inhibitors of proliferation of Plasmodium falciparum line D10 (AID 1877); details: series mostly up to 28.7 µM;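 note: parasites grown with compound for 72 h before DNA staining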; note: potency is the fitted concentration of half-maximal effect
# [11] = qHTS for differential inhibitors of proliferation of Plasmodium falciparum line Dd2 (AID 1882); details: Potency: Plasmodium falciparum Dd2 proliferation inhibition; series mostly up to 28.7 µM; note: nearly all actives have a fitted effect of over 65% in size; note: potency is the fitted concentration of half-maximal effect
# Summary of the method: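 Dd2-infected erythrocytes (0.3% parasitemia, 2.5% hematocrit final) incubated with compound 72 h at 37 C, 5% CO2; lysed with saponin/Triton buffer containing SYBR Green I, incubated overnight in the dark, then read by fluorescence (485/535 nm). Normalized to 0.29 uM artemisinin and DMSO.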
# [12] = qHTS for differential inhibitors of proliferation of Plasmodium falciparum line W2 (AID 1883); details: Potency: Plasmodium falciparum W2 proliferation inhibition; series mostly up to 28.7 µM;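 note: parasites grown with compound for 72 h before lysis and staining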; note: potency is the fitted concentration of half-maximal effect
# [13] = qHTS Assay for Modulators of Human Peripheral Myelin Protein 22 (PMP22) Expression/Activity (AID 1967; active = well fitted curve in the direction sought with a large enough effect in the signal ratio; the % refers to the signal ratio); details: Cell-based PMP22 reporter, dual-color luciferase ratio, 0% = compound-free control cells, mouse Pmp22 promoter in mouse Schwann cells; series mostly up to 115 µM
# Summary of the method: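 Mouse MSC80 Schwann cells carrying Pmp22 promoter–green click beetle luciferase plus EF-alpha–red luciferase control, dosed 24 h at 37 °C. Dual-filter luminescence, overlap-corrected; %Activity from green/red ratio normalised to untreated cells, concentration-response curves fitted.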
# [14] = target: Ferritin light chain (Equus caballus) (UniProt P02791); assay: qHTS Validation Assay for Identification of Novel General Anesthetics (AID 2323); details: horse apoferritin, anesthetic-site fluorescent probe displacement; series mostly up to 76.9 µM
# Summary of the method: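 Horse-spleen apoferritin (10 uM) in PBS with 50% saturated 1-aminoanthracene; compounds pin-transferred, 10 min at room temperature. Fluorescence read at 380/535 nm, normalized to free 1-AMA and 1-AMA/apoferritin values; four-parameter Hill fit.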
# [15] = target: ATP-dependent DNA helicase Q1 (Homo sapiens) (UniProt P46063); assay: qHTS Validation Assay for Inhibitors of RecQ-Like Dna Helicase 1 (RECQ1) (AID 2353); details: recombinant RECQ1 helicase DNA unwinding assay; series mostly up to 25.6 µM
# Summary of the method: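 50 nM RECQ1T1 preincubated 15 min with compound in Tris pH 8.0 buffer with MgCl2, DTT, Tween-20 and 2.5 ug/ml poly(dI-dC); started with 200 nM TAMRA/BHQ-2 forked duplex and 2 mM ATP. Unwinding read as fluorescence (525/598 nm), two reads 2 h apart.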
# [16] = target: RecQ-like DNA helicase BLM (Homo sapiens) (UniProt P54132); assay: qHTS Validation Assay for Inhibitors of Bloom's syndrome helicase (BLM) (AID 2364); details: BLM helicase DNA unwinding, fluorescence, in vitro; series mostly up to 57.1 µM
# Summary of the method: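 Forked 20-bp duplex substrate (200 nM, TAMRA/BHQ-2) plus 2 mM ATP added after 15 min compound preincubation with 50 nM enzyme, pH 8.0, poly(dI-dC) 2.5 ug/ml. Strand separation followed by fluorescence (525/598 nm) over 2 h, normalized to enzyme-free and DMSO controls.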
# [17] = Cytometric Cell-Based qHTS for Inhibitors of the mTORC1 Signaling Pathway in MEF (Tsc2-/-, p53-/-) Cells (AID 2660); details: mTORC1 pathway cytometry; series mostly up to 38.3 µM;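 note: percent of cells above a phospho-rpS6 to PI ratio cutoff in each well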
# Summary of the method: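 Tsc2-/-, p53-/- MEFs (empty vector) exposed to compound 24 h at 37 C, fixed, stained with Alexa-488 anti-phospho-rpS6 Ser235/236 and propidium iodide. Acumen laser scanning; phospho-S6/PI ratio thresholded against 7.5 nM rapamycin, reported as % positive cells.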
# [18] = qHTS for differential inhibitors of proliferation of Plasmodium falciparum line HB3 (AID 1886); details: Potency: Plasmodium falciparum HB3 proliferation inhibition; series mostly up to 28.7 µM;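 note: parasites grown with compound for 72 h before SYBR Green readout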; note: potency is the fitted concentration of half-maximal effect
# [19] = Cell Viability - LYMP1-002 - Assay at 40 hr (AID 994); details: LYMP1-002 lymphoblastoid cell viability; series mostly up to 92.2 µM; note: nearly all actives have a fitted effect of over 60% in size; note: potency is the fitted concentration of half-maximal effect
# Summary of the method: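 Luminescent ATP signal served as the viability readout, with decreases taken as toxicity. Cells were treated with compounds across a concentration range for 40 hours at 37 C, and AC50 values came from standard Hill modeling.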
# [20] = qHTS Assay for Identification of Small Molecule Inducers of Hypoxia Response (AID 2120; active = well fitted curve in the direction sought with a large enough effect in the signal ratio, with a control signal flat, not every such curve was filed as active; the % refers to the signal ratio); details: hypoxia response reporter cells, beta-lactamase ratio readout; series mostly up to 104 µM
# Summary of the method: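 ME-180 HRE-bla cells plated in Opti-MEM/0.5% dialyzed FBS, rested 4-5 h, then dosed with compound titrations by pin tool. After 17 h at 37 degrees C, CCF4 dye loaded 2.5 h at RT; 460/530 nm ratio gave %Activity and AC50.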
# [21] = measured here: cell count channel max response
# [22] = measured here: lipid channel max response
# Chain of Ferritin light chain (Equus caballus) (P02791 2-175 limits assumed): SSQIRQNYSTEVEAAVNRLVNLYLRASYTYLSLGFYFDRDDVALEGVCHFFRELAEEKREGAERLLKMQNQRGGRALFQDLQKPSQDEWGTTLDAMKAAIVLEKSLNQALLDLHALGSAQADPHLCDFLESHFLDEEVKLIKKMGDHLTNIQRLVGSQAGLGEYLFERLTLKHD
# Chain of RecQ-like DNA helicase BLM (Homo sapiens) (P54132 whole entry, looked up): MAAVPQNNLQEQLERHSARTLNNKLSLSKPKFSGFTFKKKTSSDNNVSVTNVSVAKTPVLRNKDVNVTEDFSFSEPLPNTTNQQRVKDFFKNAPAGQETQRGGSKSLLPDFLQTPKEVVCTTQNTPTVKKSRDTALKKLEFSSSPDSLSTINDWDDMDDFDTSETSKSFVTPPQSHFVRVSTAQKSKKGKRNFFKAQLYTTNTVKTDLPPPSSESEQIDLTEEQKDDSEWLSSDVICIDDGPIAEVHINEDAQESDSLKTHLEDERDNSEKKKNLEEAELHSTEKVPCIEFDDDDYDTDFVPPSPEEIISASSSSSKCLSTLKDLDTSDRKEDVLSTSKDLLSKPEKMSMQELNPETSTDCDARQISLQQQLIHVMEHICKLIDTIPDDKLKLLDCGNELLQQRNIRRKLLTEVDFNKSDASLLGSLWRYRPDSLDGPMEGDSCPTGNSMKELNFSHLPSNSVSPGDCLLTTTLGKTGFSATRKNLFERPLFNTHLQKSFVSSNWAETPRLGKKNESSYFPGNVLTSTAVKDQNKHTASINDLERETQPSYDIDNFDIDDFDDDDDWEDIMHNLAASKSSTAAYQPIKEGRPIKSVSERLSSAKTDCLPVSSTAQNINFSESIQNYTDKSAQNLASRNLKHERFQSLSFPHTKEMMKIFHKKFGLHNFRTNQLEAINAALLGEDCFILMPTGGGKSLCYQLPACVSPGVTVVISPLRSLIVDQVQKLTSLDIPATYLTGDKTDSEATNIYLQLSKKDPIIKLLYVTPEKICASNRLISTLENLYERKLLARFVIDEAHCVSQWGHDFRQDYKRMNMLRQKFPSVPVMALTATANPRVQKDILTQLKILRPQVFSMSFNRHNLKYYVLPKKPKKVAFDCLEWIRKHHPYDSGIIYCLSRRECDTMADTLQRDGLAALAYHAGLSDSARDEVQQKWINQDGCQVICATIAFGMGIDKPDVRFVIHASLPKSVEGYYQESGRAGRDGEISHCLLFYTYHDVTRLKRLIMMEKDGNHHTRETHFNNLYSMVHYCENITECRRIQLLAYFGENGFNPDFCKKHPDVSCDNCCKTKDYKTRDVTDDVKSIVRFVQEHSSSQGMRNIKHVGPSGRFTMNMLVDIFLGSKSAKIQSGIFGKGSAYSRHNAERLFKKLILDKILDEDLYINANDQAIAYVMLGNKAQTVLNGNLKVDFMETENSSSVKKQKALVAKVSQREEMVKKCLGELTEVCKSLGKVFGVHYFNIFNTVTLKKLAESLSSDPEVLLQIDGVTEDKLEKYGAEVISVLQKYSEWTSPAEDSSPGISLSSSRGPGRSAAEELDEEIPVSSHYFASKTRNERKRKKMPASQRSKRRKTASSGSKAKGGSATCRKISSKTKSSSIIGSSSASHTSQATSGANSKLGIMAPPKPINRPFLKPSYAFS
# Chain of ATP-dependent DNA helicase Q1 (Homo sapiens) (P46063 whole entry, looked up): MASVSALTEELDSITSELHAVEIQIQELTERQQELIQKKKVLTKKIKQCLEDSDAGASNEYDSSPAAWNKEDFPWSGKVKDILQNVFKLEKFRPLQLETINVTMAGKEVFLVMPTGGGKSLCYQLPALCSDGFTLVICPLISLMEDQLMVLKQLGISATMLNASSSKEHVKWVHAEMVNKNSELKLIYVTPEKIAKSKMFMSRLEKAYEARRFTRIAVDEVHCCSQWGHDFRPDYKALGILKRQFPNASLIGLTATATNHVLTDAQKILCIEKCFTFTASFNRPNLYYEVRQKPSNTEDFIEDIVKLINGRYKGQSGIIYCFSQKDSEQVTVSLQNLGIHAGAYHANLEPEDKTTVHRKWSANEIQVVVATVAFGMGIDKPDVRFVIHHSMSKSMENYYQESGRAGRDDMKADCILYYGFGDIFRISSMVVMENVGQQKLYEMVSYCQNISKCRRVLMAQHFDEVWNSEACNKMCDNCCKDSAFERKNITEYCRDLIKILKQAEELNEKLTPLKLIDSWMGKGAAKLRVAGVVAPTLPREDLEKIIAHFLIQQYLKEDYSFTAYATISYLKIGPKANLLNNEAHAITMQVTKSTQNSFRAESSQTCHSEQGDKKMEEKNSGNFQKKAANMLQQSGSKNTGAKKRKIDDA
# Chain of DNA repair nuclease/redox regulator APEX1 (Homo sapiens) (P27695 whole entry, looked up): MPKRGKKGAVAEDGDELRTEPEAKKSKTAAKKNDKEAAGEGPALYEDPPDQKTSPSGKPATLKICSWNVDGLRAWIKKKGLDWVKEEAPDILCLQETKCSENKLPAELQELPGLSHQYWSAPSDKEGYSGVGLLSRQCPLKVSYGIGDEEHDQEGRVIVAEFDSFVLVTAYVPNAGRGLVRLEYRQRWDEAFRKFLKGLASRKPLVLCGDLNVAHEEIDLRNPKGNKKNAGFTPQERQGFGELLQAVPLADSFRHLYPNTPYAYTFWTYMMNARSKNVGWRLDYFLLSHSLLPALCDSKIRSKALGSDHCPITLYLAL
smiles,measurement,setting,value
Cc1ncc(CO)c(CO)c1O,"activity change, negative = inhibition",[1]; at 25.7 µM (top of the series),-0.151% (inactive)
same,max response,[1]; [21],0.978%
same,max response,[1]; [22],-0.91%
NC(N)=NCCCCN=C(N)N,outcome,[2],inactive
same,outcome,[3],inactive
same,"activity change, negative = inhibition",[1]; at 25.7 µM (top of the series),-0.421% (inactive)
same,"activity change, negative = inhibition",[1]; at 57.5 µM (top of the series),-1.91% (inactive) and 4.1% (inactive) and 0.28% (inactive)
same,outcome,[4],inactive
same,outcome,[5],inactive
same,outcome,[6],inactive
same,Potency,[7],inactive
same,Potency,[8],inactive
same,Potency,[9],inactive
same,Potency,[10],inactive
same,Potency,[11],inactive
same,Potency,[12],inactive
same,outcome,[13],inactive
same,outcome,[14],inactive
same,outcome,[15],inactive
same,outcome,[16],inactive
same,outcome,[17],inactive
COc1cccc2c1[C@@H]1CN(CCCCn3c(=O)[nH]c4c(sc5ncc(-c6ccccc6)nc54)c3=O)C[C@@H]1CO2,outcome,[3],inactive
same,"activity change, negative = inhibition",[1]; at 57.5 µM (top of the series),0.568% (inactive)
same,max response,[1]; [21],7.98%
same,max response,[1]; [22],9.55%
same,outcome,[4],inactive
same,outcome,[5],inactive
same,Potency,[7],11.2 µM (active)
same,Potency,[11],inactive
same,outcome,[15],inactive
same,outcome,[16],inactive
CN(C)c1cc2c(Nc3ccc4c(cnn4Cc4ccccc4)c3)ncnc2cn1,outcome,[2],inactive
same,outcome,[3],inactive
same,outcome,[5],inactive
same,Potency,[7],5.01 µM (active)
same,Potency,[8],3.16 µM (active)
same,Potency,[9],3.55 µM (active)
same,Potency,[10],10 µM (active)
same,Potency,[11],11.2 µM (active)
same,Potency,[12],3.55 µM (active)
same,Potency,[18],4.47 µM (active)
same,outcome,[14],inactive
same,outcome,[15],inactive
same,outcome,[17],inactive
Nc1c2ccccc2nc2ccccc12,Potency,[19],12.6 µM (active)
same,"activity change, negative = inhibition",[1]; at 57.5 µM (top of the series),-13.1% (inactive)
same,max response,[1]; [21],-6.77%
same,max response,[1]; [22],-18.9%
Brc1ccc([C@H]2CN3CCSC3=N2)cc1,outcome,[2],inactive
same,outcome,[3],inactive
same,"activity change, negative = inhibition",[1]; at 57.5 µM (top of the series),0.192% (inactive)
same,max response,[1]; [21],-9.46%
same,max response,[1]; [22],-7.25%
same,outcome,[4],inactive
same,outcome,[5],inactive
same,outcome,[6],inactive
same,Potency,[7],11.2 µM (active)
same,Potency,[8],12.6 µM (active)
same,Potency,[10],inactive
same,Potency,[12],7.94 µM (active)
same,outcome,[13],inactive
same,outcome,[15],inactive
same,outcome,[17],inactive
C[C@]12CCC(=O)C=C1CC[C@@H]1[C@@H]2[C@@H](O)C[C@@]2(C)[C@H]1CC[C@]2(O)C(=O)COC(=O)CCC(=O)O,outcome,[4],inactive
same,outcome,[5],inactive
same,outcome,[6],inactive
same,Potency,[8],inactive
same,Potency,[9],inactive
same,Potency,[10],inactive
same,Potency,[11],inactive
same,Potency,[18],inactive
same,outcome,[14],inactive
same,outcome,[15],inactive
same,outcome,[16],inactive
CCN(CC)CCOc1ccc(/C(=C(\Cl)c2ccccc2)c2ccccc2)cc1,"activity change, negative = inhibition",[1]; at 57.5 µM (top of the series),-1.21% (inactive)
same,max response,[1]; [21],9.36%
same,max response,[1]; [22],11.5%
Cc1cc(C(C)(C)C)c(O)c(C(C)(C)C)c1,Potency,[19],inactive
same,"activity change, negative = inhibition",[1]; at 57.5 µM (top of the series),4.82% (inactive)
same,max response,[1]; [21],4.25%
same,max response,[1]; [22],10.5%
same,outcome,[20],inactive
Cc1ccc(O)cc1,Potency,[19],inactive
same,"activity change, negative = inhibition",[1]; at 57.5 µM (top of the series),6.36% (inactive)
same,max response,[1]; [21],10.2%
same,max response,[1]; [22],20.7%
COC(=O)c1c(Cl)c(Cl)c(C(=O)OC)c(Cl)c1Cl,"activity change, negative = inhibition",[1]; at 57.5 µM (top of the series),5.84% (inactive)
same,max response,[1]; [21],15.4%
same,max response,[1]; [22],24.6%
CN(C(=O)C(Cl)Cl)c1ccc(OC(=O)c2ccco2)cc1,"activity change, negative = inhibition",[1]; at 25.7 µM (top of the series),-19.5% (inactive)
same,max response,[1]; [21],-11.9%
same,max response,[1]; [22],-28.6%
C1N2CN3CN1CN(C2)C3,"activity change, negative = inhibition",[1]; at 57.5 µM (top of the series),4.78% (inactive)
same,max response,[1]; [21],-0.0775%
same,max response,[1]; [22],6.42%
